One assay addresses Albumin (Bos taurus) (UniProt P02769). The assay is described as follows: bovine serum albumin binders on microarray, profiling panel, artefact control for SMM control protein annotation, biochemical, small-molecule microarray, Alexa647 label, 635/667 nm fluorescence (AID 1118).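 Further: score merges 667 nm emission intensity and signal-to-noise per printed compound spot.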 The conditions noted are these: BSA-A647 binding, fluorescence 635 nm, higher = more signal.
Assay [1] in a line: small-molecule microarray binders of probe aXIP, primary screen, biochemical, NeuroSMM set, 635/667 nm fluorescence (AID 1119).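 Further: probe is the protein aXip251-270 applied at 1 µg/mL to compound-printed slides; binding of probe to printed compounds measured as 667 nm fluorescence plus signal to noise.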 The conditions noted are these: higher = more signal, called active from +8 up or from −8 down.
A short description of assay [2]: small-molecule binders of probe aNOTCH3, primary screen, biochemical, small-molecule microarray, 635/667 nm fluorescence (AID 1120).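 Further: probe is a biotin-tagged antibody raised against NOTCH3 rather than NOTCH3 protein; score merges spot fluorescence near 667 nm with spot signal to noise.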 Conditions: higher = more signal.
Assay [3] can be described thus: small-molecule binders of probe aNOTCH2, primary screen, biochemical, small-molecule microarray, 635/667 nm fluorescence (AID 1121).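 Further: score merges feature fluorescence read at 667 nm with its signal to noise.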 The conditions noted are these: higher = more signal.
The target in assay [4] is Carbonic anhydrase 2 (Homo sapiens) (UniProt P00918). Kind of assay: CAII small-molecule binders, profiling panel, biochemical, small-molecule microarray, Alexa647-labelled CAII (AID 1122). Conditions: CAII-A647 binding fluorescence, higher = more signal.
Assay [5] in a line: COS7 lysate on small-molecule microarray, probe aHis, 635 nm (AID 1123).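 Further: z-score combines 667nm fluorescence intensity with signal-to-noise per printed compound spot.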 Conditions: COS7 cell lysate, fluorescence, higher = more signal.
The nature of assay [6]: compound binding in COS7 lysate, probe aLAP1, primary screen, cell lysate, small-molecule microarray (AID 1124).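 Further: lysate comes from COS7 cells expressing LAP1 and is applied at 0.3 µg/mL; score merges spot fluorescence near 667 nm with signal-to-noise over triplicate slides.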 Conditions: probe aLAP1, fluorescence, higher = more signal.
In the next assay the test system is Sam68 (KHDRBS1). The assay is described as follows: Sam68 small-molecule binders, primary screen, biochemical, small-molecule microarray, 635 nm fluorescence (AID 1125).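 Further: score merges 667 nm channel intensity with signal to noise over triplicate slides.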 Conditions: small-molecule microarray binding, higher = more signal.
For assay [7], the system named is Chordin-like protein 2 (CHRDL2). The assay is described as follows: CHRDL2 small-molecule binders, primary screen, biochemical, small-molecule microarray, 635 nm fluorescence (AID 1126).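 Further: printed compound slides probed with Chrdl2 protein at 4 µg/mL for 1 h at 4 C; score merges 667 nm emission intensity with signal to noise over three replicate slides.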 Conditions: small-molecule microarray binding, fluorescence 635 nm; higher = more signal.
Assay [8] has as its target Concanavalin-A (Canavalia ensiformis) (UniProt P02866). Kind of assay: ConA small-molecule binders, primary screen, artefact control for SMM control protein annotation, biochemical, small-molecule microarray, Alexa647 label, 635 nm (AID 1127).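 Further: z combines 667 nm emission intensity with signal-to-noise across three replicate slides.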 The conditions noted are these: ConA-A647 binding fluorescence, higher = more signal.

The source made the active and inactive calls.

Chain of Concanavalin-A (Canavalia ensiformis) (P02866 whole entry, looked up): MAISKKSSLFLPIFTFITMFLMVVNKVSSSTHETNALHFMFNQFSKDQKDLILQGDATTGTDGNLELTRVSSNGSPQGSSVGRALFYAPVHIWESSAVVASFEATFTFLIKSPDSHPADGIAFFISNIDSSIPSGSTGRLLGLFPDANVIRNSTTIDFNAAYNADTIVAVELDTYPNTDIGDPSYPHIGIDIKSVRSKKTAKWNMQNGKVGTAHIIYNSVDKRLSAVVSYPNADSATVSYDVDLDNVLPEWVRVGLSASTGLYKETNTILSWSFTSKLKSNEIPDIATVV
Chain of Albumin (Bos taurus) (P02769 whole entry, looked up): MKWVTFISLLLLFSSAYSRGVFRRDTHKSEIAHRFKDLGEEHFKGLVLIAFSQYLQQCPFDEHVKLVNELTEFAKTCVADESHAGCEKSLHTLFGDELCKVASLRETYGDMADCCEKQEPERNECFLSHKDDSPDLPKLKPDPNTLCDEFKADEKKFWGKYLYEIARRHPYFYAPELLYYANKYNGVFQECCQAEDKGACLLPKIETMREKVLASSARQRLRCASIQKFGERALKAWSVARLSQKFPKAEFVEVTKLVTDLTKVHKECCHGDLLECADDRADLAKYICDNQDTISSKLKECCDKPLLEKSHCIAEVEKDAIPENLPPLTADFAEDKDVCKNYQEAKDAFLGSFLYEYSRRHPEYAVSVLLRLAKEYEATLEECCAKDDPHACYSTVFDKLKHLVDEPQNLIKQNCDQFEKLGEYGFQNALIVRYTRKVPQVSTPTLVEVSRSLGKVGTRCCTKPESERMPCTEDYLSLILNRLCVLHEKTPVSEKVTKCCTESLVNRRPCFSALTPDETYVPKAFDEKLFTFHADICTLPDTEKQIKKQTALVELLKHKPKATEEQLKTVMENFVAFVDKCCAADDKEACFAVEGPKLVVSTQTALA

As for `Cc1ccc(S[C@]2(C(=O)NC(C)C)CC(=O)N(Cc3ccccc3)[C@@H]2c2ccc(CO)cc2I)cc1`, the composite z-score with Albumin (Bos taurus) is -0.437; in assay [2], -0.229; in assay [3], -0.227; in assay [4] it was 0.784; in [5] it was 1.79; in [6], 0.532. For the same compound, the composite z-score in the assay on Sam68 (KHDRBS1) is 0.636; in assay [7], -2.55; in assay [8] it was -0.639. Further, the composite Z-score in assay [1] is -0.0142 (inactive).
On to `C=CC[C@]1(C(=O)NCC(O)CO)N=C(c2ccc(OCCCO)cc2)O[C@H]1c1ccccc1CN=[N+]=[N-]` (stereo not given in full), for which the composite z-score is 0.0838 in the assay with Albumin (Bos taurus); -0.0362 in assay [2]; -0.0357 in [3]; 0.522 in assay [4]; 3.12 in [5]; 0.988 in assay [6]. The composite z-score in the assay on Sam68 (KHDRBS1) was 0.605; in assay [7], -1.33; in [8], 0.148. The composite Z-score in assay [1] was 0.58 (inactive).
As for `O=C(N1CCOCC1)[C@]1(CCS(=O)(=O)c2ccccc2)N=C(c2ccc(OCCCO)cc2)O[C@@H]1c1ccccc1`, the composite z-score with Albumin (Bos taurus) is 1.03; in assay [2] it was 0.149; in [3], -0.0256; in assay [4] it was 0.441; in assay [5], 2.86; in [6], 0.473. Moreover, the composite z-score in the assay with Sam68 (KHDRBS1) was 1.31; in assay [7] it was -0.62; in assay [8], 1.21. In assay [1], the composite Z-score was 1.35 (inactive).
Consider `C=C(C)C1CN([C@H](CO)c2ccccc2)C(=O)/C1=C\c1ccccc1` (stereo not given in full), for which the composite z-score was 0.252 in the assay with Albumin (Bos taurus); -0.0647 in assay [2]; -0.0741 in [3]; 0.158 in [4]; -0.574 in [5]; 0.027 in assay [6]. For the same compound, the figures for the composite z-score (in the assay with Sam68 (KHDRBS1); in [7]; in assay [8]) were 0.168, 0.467 and 0.0006, respectively. Moreover, the composite Z-score in assay [1] was -0.137 (inactive).
As for `COC(=O)c1c2oc(c1C(=O)OC)C(=O)N[C@H](Cc1ccccc1)Cn1cc(nn1)C1(CCCCC1)NC(=O)N[C@H](CO)CC2`, the composite z-score was 0.264 in the assay with Albumin (Bos taurus); -0.0113 in assay [2]; -0.15 in [3]; 0.765 in assay [4]; 0.856 in [5]; 0.474 in [6]. For the same compound, the composite z-score is 0.0112 in the assay with Sam68 (KHDRBS1), -0.2 in assay [7] and -1.71 in [8]. Besides, the composite Z-score in assay [1] is 0.605 (inactive).
Take `COC(=O)[C@@]1(Cc2ccc(OC)cc2)[C@@H]2[C@@H](CC(=O)[C@H]2CC(=O)C(=O)N(C)C)CN1C(=O)c1ccccc1`: the composite z-score was 0.964 with Albumin (Bos taurus); 1.52 in assay [2]; 0.732 in assay [3]; 0.617 in [4]; 3.17 in assay [5]; 0.505 in [6]. Also, the values for the composite z-score (with Sam68 (KHDRBS1); in assay [7]; in assay [8]) were 1.32, -0.875 and 1.13, respectively. Besides, the composite Z-score in assay [1] is 0.289 (inactive).
Consider `CCN1C(=O)C2CC(=O)C3C(CN(S(=O)(=O)c4ccc(C)cc4)C3c3ccc(C)cc3)C2C1=O` (stereo not given), for which the composite z-score with Albumin (Bos taurus) was 0.449; in [2] it was 0.0282; in assay [3] it was -0.108; in assay [4] it was 0.75; in [5] it was 2.05; in assay [6], 1.11. Moreover, the composite z-score with Sam68 (KHDRBS1) is 0.768; in [7], -0.99; in assay [8], 0.99. Moreover, the composite Z-score in assay [1] was 0.37 (inactive).
`C=CCOC(=O)[C@@H]1[C@H]2C(=O)O[C@H](c3ccccc3)[C@H](c3ccccc3)N2[C@H](c2ccc(OCCOC(=O)[C@H]3C[C@H]4C(=O)N[C@@H](CCCCN(C)C)C(=O)N4[C@H]3c3cccc(OCCO)c3)cc2)[C@@]12C(=O)Nc1ccccc12`: the composite z-score with Albumin (Bos taurus) was 0.172; in [2], -0.2; in assay [3] it was 0.0018; in assay [4] it was 0.656; in assay [5], 0.668; in assay [6], 0.781. Besides, the composite z-score in the assay on Sam68 (KHDRBS1) amounted to 0.846; in assay [7], 0.0523; in assay [8], 0.682. Besides, the composite Z-score in assay [1] is 0.597 (inactive).
As for `CC(CO)N1C(=O)[C@@H]2[C@H]3C(=O)OCC=C[C@H]3OC23C=CCN(c2ccc4ccccc4c2)C(=O)[C@@H]13` (stereo not given in full), the composite z-score was 0.876 with Albumin (Bos taurus); -0.381 in [2]; -0.132 in assay [3]; 0.324 in [4]; -0.312 in assay [5]; -0.139 in [6]. Also, the composite z-score is -0.892 with Sam68 (KHDRBS1), -1.66 in assay [7] and -0.387 in [8]. Moreover, the composite Z-score in [1] is 0.0987 (inactive).
On to `O=C/C=C/c1ccc(-c2ccccc2)cc1`, for which the composite z-score in the assay with Albumin (Bos taurus) is -1.04; in [2], -0.172; in assay [3], -0.0843; in assay [4] it was -0.202; in assay [5] it was -0.327; in [6], 1.35. For the same compound, the values for the composite z-score (in the assay on Sam68 (KHDRBS1); in [7]; in assay [8]) were -0.789, 0.438 and -0.518, respectively. In addition, the composite Z-score in assay [1] is -0.646 (inactive).
Take `[N-]=[N+]=Nc1ccccc1C[C@]1(C(N)=O)COC(c2ccc(OCCCO)cc2)=N1`: the composite z-score with Albumin (Bos taurus) was determined as 0.66; in assay [2], 0.148; in assay [3] it was 0.105; in assay [4], 0.77; in assay [5], 2.98; in assay [6] it was 1.46. Further, the composite z-score in the assay with Sam68 (KHDRBS1) is 0.0271; in [7], -0.324; in [8], -0.401. The composite Z-score in assay [1] was 0.745 (inactive).
Consider `O=C(NC1CC1)[C@@H]1c2ccccc2C(=O)N(C2CCCCC2)[C@H]1c1ccc(CO)cc1`, for which the composite z-score was -0.0383 with Albumin (Bos taurus); -0.214 in [2]; -0.136 in assay [3]; 0.554 in assay [4]; 2.64 in assay [5]; 1.99 in assay [6]. Also, the composite z-score is 0.454 with Sam68 (KHDRBS1), -0.696 in assay [7] and 0.332 in assay [8]. Moreover, the composite Z-score in assay [1] is 0.635 (inactive).
With `CN(C)CCCC[C@@H]1NC(=O)[C@H]2C[C@@H](C(=O)NCCCCCCNC(=O)CS)[C@@H](c3cccc(OCCO)c3)N2C1=O`, the composite z-score with Albumin (Bos taurus) is 0.105; in assay [2] it was -0.195; in assay [3], -0.105; in [4], 0.249; in assay [5], 1.01; in [6], 0.586. In addition, the composite z-score with Sam68 (KHDRBS1) is 0.378; in [7], -0.0352; in assay [8], 0.847. Also, in [1], the composite Z-score was 0.333 (inactive).
Regarding `C=C(COC)C(=O)CC[C@H](OC(C)=O)c1ccccc1OCCO`, the composite z-score with Albumin (Bos taurus) is -1.63; in assay [2], -0.0343; in [3] it was -0.115; in [4] it was 0.662; in assay [5], 0.0092; in assay [6], -0.325. In addition, the results for the composite z-score (with Sam68 (KHDRBS1); in [7]; in assay [8]) were 0.176, -0.0471 and -0.153, respectively. In assay [1], the composite Z-score is -0.743 (inactive).
Regarding `Cc1ccc(S[C@]2(C(=O)NCc3ccccc3)CC(=O)N(Cc3ccccc3C(F)(F)F)[C@@H]2c2ccc(CO)cc2I)cc1`, the composite z-score with Albumin (Bos taurus) is 0.269; in assay [2], -0.242; in assay [3], -0.0417; in assay [4], 0.815; in assay [5], 1.2; in assay [6], 1.04. The composite z-score in the assay with Sam68 (KHDRBS1) is -0.0245; in assay [7] it was -0.175; in assay [8], -0.546. Besides, the composite Z-score in [1] is -0.915 (inactive).

The values above are taken from PubChem BioAssay.
